Test results reported in the supplement of paper PMC6555819.

Columns and labels:
Experiment in all cases: PBM binding z-score (relative to random genomic background probes); higher = stronger binding; sequences stand for … in GC…GCGATTGACAGCGTAGAATGAAGG
[1] = tested on: FXR:RXRa (NR concentration 270 nM, RXRa partner concentration 90 nM)
Method in brief: (§1)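 Scanned fluorescence from custom Agilent 4×180K protein-binding microarrays was regression-normalized. Binding z-scores use random background probes as reference. Ligand-free nuclear receptor dimers were incubated on the arrays for 1 h and detected with antibodies against each partner (one per run).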

[2] = tested on: LXRa:RXRa (NR concentration 270 nM, RXRa partner concentration 90 nM)
Method in brief: as §1

[3] = tested on: LXRa homodimer (NR concentration 270 nM)
Method in brief: as §1

[4] = tested on: LXRb:RXRa (NR concentration 270 nM, RXRa partner concentration 90 nM)
Method in brief: as §1

[5] = tested on: LXRb homodimer (NR concentration 270 nM)
Method in brief: as §1

[6] = tested on: PPARa:RXRa (NR concentration 270 nM, RXRa partner concentration 90 nM)
Method in brief: as §1

[7] = tested on: PPARg:RXRa (NR concentration 180 nM, RXRa partner concentration 90 nM)
Method in brief: as §1

[8] = tested on: PPARg:RXRa 270nM:90nM, anti-RXR (NR concentration 270 nM, RXRa partner concentration 90 nM)
Method in brief: as §1

[9] = tested on: PPARg:RXRa 30nM:10nM, anti-RXR (NR concentration 30 nM, RXRa partner concentration 10 nM)
Method in brief: as §1

[10] = tested on: PPARg:RXRa 90nM:30nM, anti-RXR (NR concentration 90 nM, RXRa partner concentration 30 nM)
Method in brief: as §1

[11] = tested on: PPARg:RXRa DBDmut IVT, anti-RXR (DBD mutation: RXRa K156A/R161A, NR concentration 270 nM, RXRa partner concentration 90 nM)
Method in brief: as §1

[12] = tested on: PPARg:RXRa IVT, anti-PPARg (NR concentration 270 nM, RXRa partner concentration 90 nM)
Method in brief: as §1

[13] = tested on: PPARg DBDmut:RXRa IVT, anti-PPARg (DBD mutation: PPARg1 K132A/R137A, NR concentration 270 nM, RXRa partner concentration 90 nM)
Method in brief: as §1

[14] = tested on: PPARg DBDmut IVT, anti-PPARg (DBD mutation: PPARg1 K132A/R137A, NR concentration 270 nM)
Method in brief: as §1

[15] = tested on: PPARg homodimer (NR concentration 180 nM)
Method in brief: as §1

[16] = tested on: PXR:RXRa (NR concentration 270 nM, RXRa partner concentration 90 nM)
Method in brief: as §1

[17] = tested on: PXR homodimer (NR concentration 270 nM)
Method in brief: as §1

[18] = tested on: RARa:RXR (NR concentration 270 nM, RXRa partner concentration 90 nM)
Method in brief: as §1

[19] = tested on: RARa homodimer (NR concentration 270 nM)
Method in brief: as §1

[20] = tested on: RARb:RXRa (NR concentration 270 nM, RXRa partner concentration 90 nM)
Method in brief: as §1

Row | Sequence | PBM binding z-score [1] | PBM binding z-score [2] | PBM binding z-score [3] | PBM binding z-score [4] | PBM binding z-score [5] | PBM binding z-score [6] | PBM binding z-score [7] | PBM binding z-score [8] | PBM binding z-score [9] | PBM binding z-score [10] | PBM binding z-score [11] | PBM binding z-score [12] | PBM binding z-score [13] | PBM binding z-score [14] | PBM binding z-score [15] | PBM binding z-score [16] | PBM binding z-score [17] | PBM binding z-score [18] | PBM binding z-score [19] | PBM binding z-score [20]
1 | CTTCGGAGGACAACAGGAGGTCAGAGCTGCCAGA | 1.34 | 2.65 | 2.21 | 1.45 | -0.45 | 2.23 | 0.516 | 0.602 | -0.765 | 0.051 | 0.0715 | 0.767 | -2.3 | -1.62 | 1.69 | 2.41 | 0.525 | 2.64 | 0.557 | 2.98
2 | CCTATTAGTTGACCATAAGGGCCACCGAAGCTCG | 0.118 | 0.041 | 0.365 | 0.0156 | 0.659 | 0.169 | 0.368 | 0.219 | 0.231 | 0.304 | 0.171 | 0.5 | 0.477 | 0.579 | 1.36 | -0.0446 | 0.497 | 0.206 | 1.88 | 1.02
3 | GCTGGGAGGACAAGGTCAGAGCTTTGTCCGTAGA | 1.59 | 1.84 | -0.27 | 1.45 | -0.657 | 2.47 | 0.399 | 1.28 | -0.497 | 0.699 | 0.282 | 0.836 | -1.6 | -1.38 | 1.02 | 1.89 | -0.0131 | 2.62 | -0.22 | 3.41
4 | AGAATGAGGTTTTACGTAGATCAGGGAAGAAAGT | -0.139 | -0.0557 | -0.184 | -0.13 | -0.304 | -0.000129 | 0.251 | -0.0665 | 0.263 | 0.297 | 0.314 | -0.118 | 0.643 | 0.771 | 0.322 | 0.0449 | 0.0851 | 0.000653 | 0.0667 | -0.00199
5 | TCTAGTTGGTCACGGAGGTCAGACACGACGGGTA | 2.17 | 2.33 | 1.51 | 2.23 | 0.127 | 2.88 | 2.45 | 2.97 | 3.26 | 3.11 | 2.48 | 3.14 | 0.816 | 0.0631 | 2.07 | 2.96 | 0.703 | 2.79 | 0.955 | 3.26
6 | TCTATTAGTTGAAGGGCAACGGACGAGTCCGTTT | 0.568 | 0.993 | 0.2 | 1.07 | 0.679 | 1.06 | 0.0889 | 2.19 | 3.6 | 2.89 | 2.22 | 0.812 | 0.14 | 0.912 | 0.894 | 0.785 | 1.18 | 0.778 | 0.625 | 1.76
7 | AGAATGAGGTAATACGTAGATCAGGGAAGAAAGT | 0.302 | 0.0343 | -0.0872 | 0.215 | -0.209 | 0.49 | 1.04 | 0.841 | 0.517 | 0.757 | 3.49 | 0.83 | 1.02 | 0.684 | -0.201 | 0.144 | 0.294 | 0.431 | 0.262 | 0.0493
8 | TCTGCTAGGTCAACGATGATCAGCTAATCTGCTA | 3.12 | 1.96 | -0.355 | 1.52 | -0.366 | 3.32 | 2.74 | 2.86 | 2.03 | 2.38 | 4.26 | 4.06 | 0.35 | 0.888 | 0.451 | 0.896 | -0.713 | 1.77 | -0.998 | 3.99
9 | CTCGCAAGGTCGGTTGAGGTGAGTATACGGATAA | 0.755 | 0.469 | -0.26 | 0.374 | -0.72 | 1.3 | -0.0433 | 0.131 | -0.357 | -0.159 | -0.323 | 0.241 | -0.57 | -0.227 | -0.181 | 1.73 | -0.0452 | 1.19 | -0.537 | 1.77
10 | CCTAGCGGGCCAATCTGGGTCACTCAAGGCTTGA | 0.251 | 0.915 | -0.728 | 0.534 | -1.32 | 2.88 | 1.65 | 1.99 | -0.227 | 1.17 | 3.83 | 4.82 | -0.426 | -0.554 | 0.532 | 0.83 | -0.579 | 1.49 | -0.347 | 1.45
11 | ATCTCTAGGTAACAAGTTCAGTGTAAGAGAGGAC | 0.924 | 0.672 | 0.835 | 0.727 | 1.14 | 1.52 | 1.37 | 2.11 | 0.896 | 1.48 | 3.42 | 2.96 | 0.813 | 1.82 | 1.08 | 1.61 | 2.33 | 1.09 | 1.11 | 1.78
12 | CCTGCTAGGTCGTGGTCAGCTAATCTACAGTATG | 0.204 | 0.138 | -0.589 | 0.0814 | -0.563 | 0.699 | -0.0367 | 0.111 | -0.191 | 0.0176 | 1.33 | 0.742 | -0.546 | -0.828 | 0.0786 | 0.00895 | -0.22 | 0.444 | -0.694 | 1.71
13 | TCGCGTAGGTTAGGGGCATTCAGAATGGCGTCGA | 0.432 | 0.41 | -0.522 | 0.996 | 0.176 | 1.04 | -0.162 | 1.01 | 1.38 | 1.41 | 0.918 | -0.148 | -0.436 | -0.621 | -0.168 | 0.489 | 0.0303 | 0.615 | -0.246 | 1.18
14 | TGAATGAGGTTTTAAGATCAGGGAACGTTGCAAA | -0.288 | -0.516 | -0.631 | -0.358 | -0.602 | 0.0128 | -0.186 | 0.12 | 0.000594 | 0.043 | -0.427 | -0.0166 | -0.325 | -0.224 | 0.0827 | -0.0619 | -0.319 | 0.152 | 0.043 | -0.198
